CYP2C9 inhib: inhibitors of human CYP2C9; inhibition, % at 5 µM; AID 777; CYP2C9 Supersomes, luciferin-H conversion, luminescence; hit rate 20% among 96,000; P11712;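 active means blocking of liver enzyme CYP2C9 beyond about 50% at 5 µM, limit read from the data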
CYP2C19 activ: activators of human cytochrome P450 2C19; AID 1025; 96,000 tested, under 10 active; activation factor at 5 µM; recombinant CYP2C19, luciferin-H EGE luminescence; active compounds read high; 0 = fully inhibited enzyme, 1 = untreated enzyme;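 active means activation factor of at least 2 at 5 µM in the primary screen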
Target sequence (P33261 whole entry, looked up): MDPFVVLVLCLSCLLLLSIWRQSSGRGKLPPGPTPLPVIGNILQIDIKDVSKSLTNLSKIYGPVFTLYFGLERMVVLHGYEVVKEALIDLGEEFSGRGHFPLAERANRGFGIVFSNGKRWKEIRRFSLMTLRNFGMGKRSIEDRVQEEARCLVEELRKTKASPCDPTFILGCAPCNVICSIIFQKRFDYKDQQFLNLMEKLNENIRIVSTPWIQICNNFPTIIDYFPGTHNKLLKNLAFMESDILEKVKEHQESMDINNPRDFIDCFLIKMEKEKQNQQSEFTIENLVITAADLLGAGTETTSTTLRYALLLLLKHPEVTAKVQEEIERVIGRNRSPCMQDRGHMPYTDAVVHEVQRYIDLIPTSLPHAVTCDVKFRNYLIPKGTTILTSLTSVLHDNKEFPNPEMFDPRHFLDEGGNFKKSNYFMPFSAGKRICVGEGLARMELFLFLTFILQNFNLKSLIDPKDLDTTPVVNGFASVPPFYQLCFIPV
CYP2C9 activ: activators of human CYP2C9. P11712. recombinant CYP2C9, luciferin-H conversion, luminescence; active compounds read high; factor 1 = untreated enzyme, 0 = blocked. activation factor at 5 µM. hit rate 1.4% among 96,000;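 active means activation factor of 2 or more for CYP2C9 at a 5 µM dose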
CYP2C19 inh: blocks human cytochrome P450 2C19. AID 778. P33261. hit rate 21% among 96,000. CYP2C19 Supersomes, luciferin-H EGE luminescence, 30 min. inhibition, % at 5 µM;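 active means CYP2C19 inhibition above a set limit at 5 µM in the primary screen, cut at about 50% in these data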
PostGolgi yeast: growth inhibition of a yeast mutant, post-Golgi transport screen | post-Golgi transport phenotypic cell assay | inhibition, % at 10 µM | hit rate 0.9% among 98,000;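 further: yeast cells grown in 1536-well plates; yeast grown about 18 h at 30C before absorbance read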
PostGolgi ctrl: growth of the yeast control strain, post-Golgi counter-screen | efflux-deficient yeast background strain, growth absorbance A615, 16 h | inhibition, % at 10 µM | hit rate 5% among 98,000 | AID 738
A number is an active result. Most compounds without a hit are left out; they make up all but 32% or so of the library. Unless noted, no stated cut-off is given here; in the data, active means inhibition above about 30%; inactive means the rest.

COc1ccc(-c2nc(C#N)c(NCc3ccc(C)cc3)o2)cc1OC was read as CYP2C9 inhib 53, CYP2C19 activ inactive, CYP2C9 activ inactive, CYP2C19 inh inactive, PostGolgi yeast inactive and PostGolgi ctrl inactive.
Screening COCc1cc(C)nc(SCC(=O)Nc2ccc3c(c2)OCO3)c1C#N returned CYP2C9 inhib inactive, CYP2C19 activ inactive, CYP2C9 activ inactive, CYP2C19 inh 75.7, PostGolgi yeast inactive and PostGolgi ctrl inactive.
Screening O=C(CN1CCOCC1)Nc1ncccn1 returned CYP2C9 inhib inactive, CYP2C19 activ inactive, CYP2C9 activ inactive, CYP2C19 inh inactive, PostGolgi yeast inactive and PostGolgi ctrl inactive.
For CCOc1ccc(/C(O)=C2\C(=O)C(=O)N(CCOCCO)C2c2ccccc2OC)cc1 (stereo not given) the results were CYP2C9 inhib inactive, CYP2C19 activ inactive, CYP2C9 activ inactive, CYP2C19 inh inactive, PostGolgi yeast inactive and PostGolgi ctrl inactive.
Screening CCOC(=O)N1CCN(Cc2cccs2)CC1 returned CYP2C9 inhib inactive, CYP2C19 activ inactive, CYP2C9 activ inactive, CYP2C19 inh 90, PostGolgi yeast inactive and PostGolgi ctrl inactive.
`CCOc1ccc(OCCN(C)Cc2ccccc2)cc1` gave CYP2C9 inhib inactive, CYP2C19 activ inactive, CYP2C9 activ inactive, CYP2C19 inh inactive, PostGolgi yeast inactive and PostGolgi ctrl inactive.
Screening CC1CC(=O)C=C(O)C1C(=O)OC(C)(C)C (stereo not given) returned CYP2C9 inhib inactive, CYP2C19 activ inactive, CYP2C9 activ inactive, CYP2C19 inh inactive, PostGolgi yeast inactive and PostGolgi ctrl inactive.
CCOc1ccc(N2CC(C(=O)N3CCc4ccccc4C3)CC2=O)cc1 (stereo not given) was read as CYP2C9 inhib inactive, CYP2C19 activ inactive, CYP2C9 activ inactive, CYP2C19 inh inactive, PostGolgi yeast inactive and PostGolgi ctrl inactive.
Cc1ccc(-n2c(SCC(N)=O)nc3c([nH]c4ccccc43)c2=O)cc1 was read as CYP2C9 inhib 78.6, CYP2C19 activ inactive, CYP2C9 activ inactive, CYP2C19 inh inactive, PostGolgi yeast inactive and PostGolgi ctrl inactive.
`COc1ccc(-c2[nH]ncc2Oc2ccccc2OC)c(O)c1` gave CYP2C9 inhib 74.6, CYP2C19 activ inactive, CYP2C9 activ inactive, CYP2C19 inh 93.6, PostGolgi yeast inactive and PostGolgi ctrl inactive.
`CC(C)Oc1ccccc1C1CC(=O)Nc2c1c(=O)n(C)c(=O)n2C` (stereo not given) gave CYP2C9 inhib inactive, CYP2C19 activ inactive, CYP2C9 activ inactive, CYP2C19 inh inactive, PostGolgi yeast inactive and PostGolgi ctrl inactive.
C=CCSc1nc(C)c(CC(=O)OCC(C)C)c(=O)[nH]1 was read as CYP2C9 inhib inactive, CYP2C19 activ inactive, CYP2C9 activ inactive, CYP2C19 inh inactive, PostGolgi yeast inactive and PostGolgi ctrl inactive.
Clc1cccc(Cl)c1Cn1cnc(=NCc2ccco2)c2[nH]cnc21 was read as CYP2C9 inhib 77, CYP2C19 activ inactive, CYP2C9 activ inactive, CYP2C19 inh inactive, PostGolgi yeast inactive and PostGolgi ctrl inactive.
For CCOc1ccc2c(=O)c(Oc3ccccc3OCC)coc2c1 the results were CYP2C9 inhib inactive, CYP2C19 activ inactive, CYP2C9 activ 2.1, CYP2C19 inh 74, PostGolgi yeast inactive and PostGolgi ctrl inactive.
Screening CCOC(=O)N1CCC(Nc2nc3ccccc3n3nnnc23)CC1 returned CYP2C9 inhib 50.7, CYP2C19 activ inactive, CYP2C9 activ inactive, CYP2C19 inh inactive, PostGolgi yeast inactive and PostGolgi ctrl inactive.
O=C(O)C1C2C=CC(C2)C1C(=O)NCCc1cccc(Cl)c1 (stereo not given) was read as PostGolgi yeast inactive and PostGolgi ctrl inactive.
`CCc1nn(C)c(-c2n[nH]c(=S)n2N)c1Cl` gave CYP2C9 inhib inactive, CYP2C19 activ inactive, CYP2C9 activ inactive, CYP2C19 inh inactive, PostGolgi yeast inactive and PostGolgi ctrl inactive.
COc1ccc(CN2CCN(C(=O)CC(C)C)CC2)cc1OC was read as CYP2C9 inhib inactive, CYP2C19 activ inactive, CYP2C9 activ inactive, CYP2C19 inh inactive, PostGolgi yeast inactive and PostGolgi ctrl inactive.
For Cc1sc2ncn(CCC(=O)O)c(=O)c2c1C the results were CYP2C9 inhib inactive, CYP2C19 activ inactive, CYP2C9 activ 3.2, CYP2C19 inh inactive, PostGolgi yeast inactive and PostGolgi ctrl inactive.
For O=C(N/N=C/c1ccc(OCCCF)cc1)c1cc(OCC(F)(F)F)ccc1OCC(F)(F)F the results were CYP2C9 inhib inactive, CYP2C19 activ inactive, CYP2C9 activ inactive, CYP2C19 inh inactive, PostGolgi yeast inactive and PostGolgi ctrl inactive.
Screening COc1ccc(NC(C)C(=O)N/N=C/c2ccccc2OCc2ccc(Br)cc2)cc1 (stereo not given) returned CYP2C9 inhib 69, CYP2C19 activ inactive, CYP2C9 activ inactive, CYP2C19 inh inactive, PostGolgi yeast inactive and PostGolgi ctrl inactive.
Cc1occc1C(=O)NCc1ccccc1F was read as CYP2C9 inhib 51, CYP2C19 activ inactive, CYP2C9 activ inactive, CYP2C19 inh inactive, PostGolgi yeast inactive and PostGolgi ctrl inactive.
For CCCCC(c1nnnn1C1CCCC1)N1CCN(C(=O)c2ccco2)CC1 (stereo not given) the results were CYP2C9 inhib 69, CYP2C19 activ inactive, CYP2C9 activ inactive, CYP2C19 inh 73, PostGolgi yeast inactive and PostGolgi ctrl inactive.
Screening CSc1cc(C)n(-c2ccccc2)c(=S)c1C(C)=O returned CYP2C9 inhib inactive, CYP2C19 activ inactive, CYP2C9 activ inactive, CYP2C19 inh inactive, PostGolgi yeast inactive and PostGolgi ctrl inactive.
For CCn1c(SCCOc2ccc(Cl)cc2)nnc1-c1cccs1 the results were CYP2C9 inhib 90, CYP2C19 activ inactive, CYP2C9 activ inactive, CYP2C19 inh 96, PostGolgi yeast inactive and PostGolgi ctrl inactive.
For CCC(=O)N(Cc1cc2c(C)ccc(C)c2[nH]c1=O)C1CCCCC1 the results were CYP2C9 inhib inactive, CYP2C19 activ inactive, CYP2C9 activ inactive, CYP2C19 inh inactive, PostGolgi yeast inactive and PostGolgi ctrl 31.
`CC1(C)OC(=O)C(=CNC(Cc2c[nH]c3ccccc23)C(=O)O)C(=O)O1` (stereo not given) gave CYP2C9 inhib inactive, CYP2C19 activ inactive, CYP2C9 activ inactive, CYP2C19 inh inactive, PostGolgi yeast inactive and PostGolgi ctrl inactive.
Screening Cc1cccc(NC(=S)N(CCN(C)C)C(C)c2ccccn2)c1 (stereo not given) returned CYP2C9 inhib inactive, CYP2C19 activ inactive, CYP2C9 activ inactive, CYP2C19 inh inactive, PostGolgi yeast inactive and PostGolgi ctrl inactive.
CC(=O)N(C(C)=O)C1=C(C#N)C2(CCCCC2)Cc2ccccc21 was read as CYP2C9 inhib inactive, CYP2C19 activ inactive, CYP2C9 activ inactive, CYP2C19 inh inactive, PostGolgi yeast inactive and PostGolgi ctrl inactive.
Screening CC(=O)NC(C)C12CC3CC(CC(CC(=O)O)(C3)C1)C2 (stereo not given) returned CYP2C9 inhib inactive, CYP2C19 activ inactive, CYP2C9 activ inactive, CYP2C19 inh inactive, PostGolgi yeast inactive and PostGolgi ctrl inactive.
